In PubChem BioAssay (NCATS) one finds outcome data, which are given here for 25 compounds.

SMILES strings stand for the structures. Results filed as inconclusive are left out. Calls of active or inactive are those of the source. Calls follow the shape of the dose curve; as a rule, active = well fitted inhibition curve with a large enough effect; inconclusive = small, poorly fitted or top-dose-only effect; inactive = no such curve, though single readings can be large or run the other way.

The subject of the assay is Zika virus NS2B-NS3 protease (unlinked complex). As to the kind of experiment: Primary screen GU Rhodamine qHTS for Zika virus inhibitors: Unlinked NS2B-NS3 protease assay (AID 1347159). Also: nearly all actives have a fitted effect of over 60% in size. The settings on record: Recombinant ZIKV NS2B-NS3 protease, Rhodamine110 substrate fluorescence; series mostly up to 107 µM. An excerpt: Avindra Nath, Ph.D., National Institute of Neurological Disorders and Stroke (NINDS), Bethesda, MD
Radhakrishnan Padmanabhan, Ph.D., Georgetown University (GU), Washington D.C.
Zika Virus causes congenital defects, including microcephaly and is associated with Guillain-Barre syndrome, eningoencephalitis and myelitis in infected adult. […] Using a target-based approach, we hope to establish a screening paradigm to uncover novel, cell-active NS2B-NS3 protease (Zika Virus) specific inhibitors from NCATS' collection of small molecules using qHTS.
Four assay panel was created to identify potential Zika Virus inhibitors. Namely, (1) GU unlinked NS2B-NS3 AMC tagged protease qHTS, (2) GU unlinked NS2B-NS3 Rhodamine tagged protease qHTS, (3) NINDS linked NS2B-NS3 AMC tagged protease qHTS, (4) NINDS linked NS2B-NS3 Rhodamine tagged protease qHTS. Active compounds were re-acquired and re-screened to confirm inhibition. Inhibitors were further screened against various confirmatory and counterscreens in dose response format.
Early Translation Branch (ETB)
National Center for Advancing Translational Sciences (NCATS), Rockville, MD
National Institute of Health (NIH), Bethesda, Maryland
Padmanabhan lab provided the NS2B hydrophilic domain and NS3 protease domain in a noncovalent complex used for the unlinked assay. Control compound aprotinin is obtained from Thermo Scientific (#78432; Waltham, Massachusetts). Rhodamine110 substrate ([N-Cbz]-Nle-Lys-Arg-Arg-Rhod110-Arg-Arg-Lys-Nle-[N-Cbz]) was purchased from either Genscript or Bachem.
1536-well Protease (Rhodamine110 Substrate) Assay:
Briefly, 3 microL of enzyme (25 nM final concentration), in assay buffer (10 mM Tris-HCl pH 8.0 with 0.01% Tween 20) were dispensed into a 1,536-well solid-bottom black plate (Greiner Bio One, Monroe, NC). Twenty-three nL of compounds (final concentration range 7.28 nM to 114 microM) or control Aprotinin (final concentration range 3.47 nM to 114 microM) were transferred via Wako Pin-tool (Wako Automation, Richmond, VA). Samples were incubated (room temperature, protected from light) for 15 minutes followed by a 1 microL Rhodamine110 substrate addition (1.5 microM final concentration). Plates were then immediately read on a ViewLux High-throughput CCD imager (PerkinElmer, Waltham, MA) equipped with FITC fluorescence optics (480(20) nm excitation, 540(25) nm emission), then incubated (room temperature, protected from light) for 15 minutes (~15% conversion). The change in fluorescence intensity over the 15-minute reaction period was normalized against no-inhibitor and no-enzyme controls and the resulting percent inhibition data were fitted to a 4-parameter Hill equation. Aprotinin was used as intraplate control.
Consider `COc1ccc(CN2CCN(C(c3ccc(F)cc3)c3ccc(F)cc3)CC2)c(OC)c1OC`, for which the result was inactive.

`CN1[C@@H]2CC[C@H]1CC(OC(=O)c1c[nH]c3ccccc13)C2` (stereo not given in full): the outcome was inactive.

Take `CN1C(CCl)Nc2cc(Cl)c(S(N)(=O)=O)cc2S1(=O)=O` (stereo not given): the outcome was inactive.

As to `CC(=O)OCC(=O)[C@@]1(O)[C@H](C)C[C@H]2[C@@H]3CCC4=CC(=O)C=C[C@]4(C)[C@@]3(F)[C@@H](O)C[C@@]21C`, the outcome was inactive.

Take `C#C[C@]1(OC(C)=O)CC[C@H]2[C@@H]3CCC4=C[C@@H](OC(C)=O)CC[C@@H]4[C@H]3CC[C@@]21C`: the outcome was inactive.

As to `CC(=O)O[C@]1(C(C)=O)CC[C@H]2[C@@H]3C[C@H](C)C4=CC(=O)CC[C@]4(C)[C@H]3CC[C@@]21C`, the outcome was inactive.

`CC(=O)OCC(=O)[C@@]1(O)CC[C@H]2[C@@H]3CCC4=CC(=O)C=C[C@]4(C)[C@H]3[C@@H](O)C[C@@]21C`: the result was inactive.

Take `CCCCS(=O)(=O)N[C@@H](Cc1ccc(OCCCCC2CCNCC2)cc1)C(=O)O`: the outcome was inactive.

For the compound `Cc1ccc(C(=O)C(C)CN2CCCCC2)cc1` (stereo not given), the result was inactive.

For the compound `CC(C)(C)NC(=O)[C@@H]1CN(Cc2cccnc2)CCN1C[C@@H](O)C[C@@H](Cc1ccccc1)C(=O)N[C@H]1c2ccccc2C[C@H]1O`, the outcome was inactive.

Take `CC(CCc1ccccc1)NCC(O)c1ccc(O)c(C(N)=O)c1` (stereo not given): the outcome was inactive.

For `COC(=O)C1=C(C)NC(C)=C(C(=O)O[C@@H]2CCCN(Cc3ccccc3)C2)[C@@H]1c1cccc([N+](=O)[O-])c1`, the result was inactive.

Take `CC(C)(C)CC(C)(C)c1ccc(OCCOCC[N+](C)(C)Cc2ccccc2)cc1`: the result was inactive.

Turning to `CN1CCN(C(c2ccccc2)c2ccccc2)CC1`, the outcome was inactive.

As for `Cc1ccc(Nc2c(F)cccc2Cl)c(CC(=O)O)c1`, the outcome was inactive.

In the case of `Nc1ccn([C@@H]2O[C@H](CO)[C@@H](O)C2(F)F)c(=O)n1`, the outcome was inactive.

Regarding `CC(C)n1nc(-c2cc3cc(O)ccc3[nH]2)c2c(N)ncnc21`, the outcome was inactive.

For `OC[C@H]1O[C@H](O[C@]2(CCl)O[C@H](CCl)[C@@H](O)[C@@H]2O)[C@H](O)[C@@H](O)[C@H]1Cl`, the result was inactive.

On to `NC(=NCCCCCCN=C(N)/N=C(\N)Nc1ccc(Cl)cc1)/N=C(\N)Nc1ccc(Cl)cc1`, for which the outcome was inactive.

`Cc1ccccc1C(=O)Nc1ccc(C(=O)N2CCCC(N(C)C)c3ccccc32)cc1` (stereo not given): the outcome was inactive.

Regarding `Cc1nc2n(c(=O)c1CCN1CCC(c3noc4cc(F)ccc34)CC1)CCC[C@H]2O`, the result was inactive.

Take `O=C(OCCOCCO)c1ccccc1Nc1cccc(C(F)(F)F)c1`: the result was inactive.

For the compound `COC(=O)CCc1ccc(OCC(O)CNC(C)C)cc1` (stereo not given), the outcome was inactive.

With `CN(C)CCCOc1nn(Cc2ccccc2)c2ccccc12`, the result was inactive.

Regarding `O=c1[nH]c(=O)n([C@H]2CCCO2)cc1F`, the result was inactive.
